Screening data as filed in PubChem BioAssay.
Rows were chosen to be rich in hits. Some 1.2% of all compounds tested hit in one or more screens of this group.
PGK inhibitor: T. brucei PGK inhibition. AID 602233. actives 0.043% (n = 380,000). Potency, µM (top dose mostly 57.5 µM), inactives show at the top dose activity change, negative = inhibition, hits mostly inhibitors. PGK/GAPDH coupled, Kinase-Glo luminescence, 60 min. P07378; note: potency is the fitted concentration of half-maximal effect; nearly all actives have a fitted effect of over 60% in size
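Recombinant glycosomal PGK reaction used 1,3-bisphosphoglycerate generated in-well by GAPDH (100nM final) in 100mM TEA pH 7.6, 5mM MgCl2, 0.01% Tween-20. After 60 minutes at room temperature, ATP was read by Kinase-Glo Plus luminescence end-point.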
KAT2A inh: GCN5L2 (KAT2A) acetyltransferase inhibition; actives 0.21% (n = 390,000); GCN5L2 HAT assay, ThioGlo1 CoA-SH fluorescence; AID 504327; Potency, µM (doses to about 58.9 µM), for inactives: at the top dose activity change, negative = inhibition, actives largely listed as inhibitors; note: potency is the fitted concentration of half-maximal effect
Target sequence (Q92830 whole entry, looked up): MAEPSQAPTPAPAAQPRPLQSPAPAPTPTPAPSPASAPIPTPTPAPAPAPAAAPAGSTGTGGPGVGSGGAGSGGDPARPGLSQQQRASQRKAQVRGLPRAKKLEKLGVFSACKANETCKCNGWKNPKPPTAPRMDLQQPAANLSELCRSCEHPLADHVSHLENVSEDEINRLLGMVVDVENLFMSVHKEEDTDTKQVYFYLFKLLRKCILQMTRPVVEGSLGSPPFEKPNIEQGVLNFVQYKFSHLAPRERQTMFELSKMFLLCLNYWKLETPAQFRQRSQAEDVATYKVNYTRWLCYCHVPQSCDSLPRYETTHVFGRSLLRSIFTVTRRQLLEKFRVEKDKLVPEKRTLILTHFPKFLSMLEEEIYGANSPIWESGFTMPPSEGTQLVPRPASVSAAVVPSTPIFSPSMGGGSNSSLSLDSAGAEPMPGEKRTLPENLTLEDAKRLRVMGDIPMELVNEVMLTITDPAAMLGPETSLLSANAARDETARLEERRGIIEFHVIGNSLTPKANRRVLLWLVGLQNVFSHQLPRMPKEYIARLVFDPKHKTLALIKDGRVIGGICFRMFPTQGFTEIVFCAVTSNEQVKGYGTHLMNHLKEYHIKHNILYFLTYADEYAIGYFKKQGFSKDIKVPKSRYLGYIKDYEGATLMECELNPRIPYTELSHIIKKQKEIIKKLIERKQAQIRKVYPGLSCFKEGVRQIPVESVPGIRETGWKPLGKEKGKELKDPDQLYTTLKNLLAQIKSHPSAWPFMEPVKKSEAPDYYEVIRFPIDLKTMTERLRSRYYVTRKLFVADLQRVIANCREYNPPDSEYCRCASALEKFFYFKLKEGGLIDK
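Titration-based screen in which CoA formation is detected via maleimide probe ThioGlo1 (50uM) turning fluorescent on thiol reaction; substrates H3(1-25) 75uM and acetyl-CoA 70uM, GCN5L2 20nM, 20 min incubation at room temperature.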
KCNH2 3.1 inh: blocks the human KCNH2 3.1 channel isoform. U2OS KCNH2 3.1, thallium flux FluxOr; active compounds read low. activity change, % (tested at about 1.8 µM). actives 0.95% (n = 340,000);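 active = maximum activity change below -70%; inconclusive = maximum activity change from -70% to -50%; inactive = maximum activity change above -50%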;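 note: thallium influx rate constant from kinetic fluorescence after stimulation buffer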
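Normalized rate constant (relative to positive and negative DMSO controls) derived from a 2 min kinetic fluorescence read after stimulation; U2OS cells expressing the 3.1 isoform via virus at 1.77 x 10^8 /mL.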
hERG WT inh: inhibitors of human wildtype KCNH2 potassium channel; U2OS, BacMam KCNH2, thallium flux FluxOr; active compounds read low; Q12809; actives 0.37% (n = 340,000); activity change, % at 1.84 µM;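 active = maximum activity change below -70%; inconclusive = maximum activity change between -70% and -50%; inactive = maximum activity change above -50%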
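U2OS cells transduced with wild-type KCNH2 virus are loaded with FluxOr dye for 45 min, and thallium flux is measured in kinetic reads before and after stimulation buffer. Rate constants are normalized to DMSO controls.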
Pin1 inhibitor: blocks the human prolyl isomerase Pin1 | Q13526 | Pin1 FP peptide displacement, HiFluor488, 10 min | Potency, µM (top dose mostly 115 µM), for the others: top-dose activity, negative = inhibition, hits mostly inhibitors | actives 0.009% (n = 390,000) | AID 504891; active = well fitted inhibition curve with a large enough effect in the polarisation, with a control signal flat, not every such curve was filed as active; inconclusive = small, poorly fitted or top-dose-only effect, or effect the other way, or a change in a side signal; inactive = no such curve, though single readings can be large or run the other way; the % refers to the polarisation; note: potency is the fitted concentration of half-maximal effect
RGS4 inhibitor: blocks human RGS4-accelerated GTP hydrolysis. actives 0.039% (n = 390,000). Potency, µM (highest dose often 114 µM), inactives show at the highest dose activity change, negative = inhibition, actives largely listed as inhibitors. Transcreener GDP fluorescence polarization, RGS4-accelerated GTP hydrolysis; note: potency is the fitted concentration of half-maximal effect; nearly all actives have a fitted effect of over 75% in size
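MLSMR compounds (23 nl, pin-transferred) preincubated 10 min at room temperature with a 500nM (2x) first reagent, then RGS4 at 900nM (2x) plus Transcreener GDP mix added; fluorescence polarization (620/688 nm) read before and after 90 min at 30 °C.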
The depositor's hits bear a star; [ ] = another dose, or the depositor's remark. Unless noted, calls come from the whole dose curve; as a rule, active = well fitted curve in the direction sought with a large enough effect; inconclusive = small, poorly fitted or top-dose-only effect, or another doubt; inactive = no such curve, though single readings can be large; an effect the other way counts as inactive or inconclusive. % is set by controls: 0 for no effect and ±100 for the full control effect.

What do the screens show for `O=C(O)C(c1ccccc1)N1C(=O)/C(=C\c2ccc(-c3ccccc3Cl)o2)SC1=S` (configuration not stated)?
PGK inhibitor: 11µM*; KAT2A inh: inconclusive; KCNH2 3.1 inh: -4; hERG WT inh: 9; Pin1 inhibitor: inconclusive; RGS4 inhibitor: inconclusive

What do the screens show for `CSc1ccccc1NC(=O)c1ccco1`?
PGK inhibitor: inactive; KAT2A inh: -2%; KCNH2 3.1 inh: 27; hERG WT inh: -281*; Pin1 inhibitor: -2%; RGS4 inhibitor: 11%

What do the screens show for `CCSc1nc2ccccc2c(=O)n1C1CCOC(C)(C)C1` (configuration not stated)?
PGK inhibitor: -9%; KAT2A inh: -3%; KCNH2 3.1 inh: -91*; hERG WT inh: -3; Pin1 inhibitor: -6%; RGS4 inhibitor: -20%

How did Clc1ccc(/C(Cc2nc3ccccc3[nH]2)=N\Nc2ccccc2)cc1 do in these assays?
PGK inhibitor: inactive; KAT2A inh: -21%; KCNH2 3.1 inh: -102*; hERG WT inh: 0; Pin1 inhibitor: -4%; RGS4 inhibitor: -53%

What do the screens show for `N#CC1(NC(=O)COC(=O)c2nccnc2N)CCCCC1`?
PGK inhibitor: inactive; KAT2A inh: -8%; KCNH2 3.1 inh: 4; hERG WT inh: -202*; Pin1 inhibitor: -9%; RGS4 inhibitor: 0%

How did COc1ccc(C(=O)Oc2ccc(C(=S)N3CCOCC3)cc2)cc1 do in these assays?
PGK inhibitor: -1%; KAT2A inh: -19%; KCNH2 3.1 inh: -6; hERG WT inh: 1; Pin1 inhibitor: -3%; RGS4 inhibitor: inconclusive

How did CN(C)c1ccc(-c2cc[nH]c(=O)c2N)cc1 do in these assays?
Pin1 inhibitor: -1%

What do the screens show for `O=S(=O)(c1ccc(Cl)cc1)N1CCC(O)(CN2CCN(Cc3ccccc3)CC2)CC1`?
PGK inhibitor: -3%; KAT2A inh: -6%; KCNH2 3.1 inh: -73*; hERG WT inh: -19; Pin1 inhibitor: -3%; RGS4 inhibitor: -4%

Results for COc1ccc(/C=C(/NC(=O)c2cccs2)C(=O)Nc2ccc(C)cc2)cc1OC ?
PGK inhibitor: 5%; KAT2A inh: 2%; KCNH2 3.1 inh: 8; hERG WT inh: 1; Pin1 inhibitor: 0%; RGS4 inhibitor: 6%

How did Cc1cccc(NS(=O)(=O)c2c(C)nc3sccn3c2=O)c1C do in these assays?
PGK inhibitor: 5%; KAT2A inh: -6%; Pin1 inhibitor: -1%; RGS4 inhibitor: 19%

How did N=c1sccn1CC(=O)Nc1cccc(S(=O)(=O)N2CCCCCC2)c1 do in these assays?
PGK inhibitor: -7%; KAT2A inh: -2%; KCNH2 3.1 inh: -71*; Pin1 inhibitor: -3%; RGS4 inhibitor: 9%[56.9 µM]

How did CC(=O)Nc1ccc2nc3c(=O)[nH]c(=O)[nH]c3nc2c1 do in these assays?
KAT2A inh: -26%; Pin1 inhibitor: inconclusive; RGS4 inhibitor: inconclusive

What do the screens show for `Cc1ccc(NC(=O)/C(=C\c2cccc([N+](=O)[O-])c2)NC(=O)c2cccs2)cc1`?
PGK inhibitor: 0%; KAT2A inh: -12%; KCNH2 3.1 inh: -84*; hERG WT inh: 4; Pin1 inhibitor: 6%; RGS4 inhibitor: 8%[11.4 µM]

Results for COc1ccc(NC(=O)C2CCCN(S(=O)(=O)c3ccc(F)cc3)C2)cc1 (configuration not stated) ?
PGK inhibitor: 8%; KAT2A inh: 2%; Pin1 inhibitor: -13%; RGS4 inhibitor: -2%

What do the screens show for `Cc1cc(C)c(C(=O)COC(=O)c2cccc(S(=O)(=O)NCc3ccccc3)c2)cc1C`?
PGK inhibitor: -6%; KAT2A inh: -12%; KCNH2 3.1 inh: -1; hERG WT inh: 2; Pin1 inhibitor: 0%; RGS4 inhibitor: 8%

Results for OC(COc1ccc(Br)cc1)CN1CCC(Cc2ccccc2)CC1 (configuration not stated) ?
PGK inhibitor: -2%; KAT2A inh: -4%; KCNH2 3.1 inh: -104*; hERG WT inh: -117*; Pin1 inhibitor: -4%; RGS4 inhibitor: 2%

How did CCN1CCN(c2ccc(S(=O)(=O)N3CCOCC3)cc2NC(=O)c2cccc([N+](=O)[O-])c2)CC1 do in these assays?
PGK inhibitor: -9%; KAT2A inh: -5%; KCNH2 3.1 inh: -9; hERG WT inh: 11; Pin1 inhibitor: -6%; RGS4 inhibitor: 1%

Results for Cc1ccc2nc(SCC(=O)N(C)C3CCS(=O)(=O)C3)[nH]c2c1 (configuration not stated) ?
PGK inhibitor: -9%; KAT2A inh: -1%; KCNH2 3.1 inh: -198*; hERG WT inh: 0; Pin1 inhibitor: -5%; RGS4 inhibitor: 11%

Results for CC(=O)Nc1c(C(=O)Nc2cccc(C)c2)nnn1-c1ccc(C)cc1 ?
PGK inhibitor: -7%; KAT2A inh: -6%; Pin1 inhibitor: -5%; RGS4 inhibitor: -11%

How did N#Cc1ccc(CN2CCC3(CC2)CCN(S(=O)(=O)c2ccccc2)CC3)cc1 do in these assays?
KAT2A inh: 0%

How did c1csc(CNc2nc(-c3ccc4c(c3)OCO4)nc3ccccc23)c1 do in these assays?
KAT2A inh: -23%

What do the screens show for `O=C(O)CCCCC1CCSS1` (configuration not stated)?
PGK inhibitor: -7%; KAT2A inh: 3.2µM*; KCNH2 3.1 inh: 4; hERG WT inh: -3; Pin1 inhibitor: -1%; RGS4 inhibitor: -5%

What do the screens show for `COc1ccccc1Nc1n[nH]c(=S)s1`?
PGK inhibitor: -1%; KAT2A inh: 6.3µM*; KCNH2 3.1 inh: 13; hERG WT inh: 2; Pin1 inhibitor: -2%; RGS4 inhibitor: inconclusive

Results for CCOC(=O)C1=C(C)NC(C)=C(C(=O)OCC)C1c1c(F)c(F)c(F)c(F)c1F ?
KAT2A inh: -25%; RGS4 inhibitor: inconclusive

How did CC(NC(=O)C(=O)N1CCOCC1)C(c1cccs1)N1CCN(c2ccccc2F)CC1 (configuration not stated) do in these assays?
PGK inhibitor: inactive; KAT2A inh: 0%; KCNH2 3.1 inh: -122*; hERG WT inh: 1; Pin1 inhibitor: -1%; RGS4 inhibitor: -4%
